PubChem BioAssay (NCI)
Compounds without any hit were thinned out: in the full panel of roughly 83,000, 20% have a hit.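 Interpretation: 100, growth as untreated; towards 0, rising growth inhibition; 0, no net growth; 0 to -100, cell death. Compounds scoring below 10 were considered active.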 The source made the active and inactive calls.

Assays:
Assay in all cases: NCI-60 one-dose screen, 48 h (100 = growth as untreated, 0 = no growth, -100 = all killed)
[1] = test system: SK-MEL-2 melanoma; details: 10 µM unless noted
[2] = test system: EKVX NSCLC; details: 10 µM unless noted
[3] = test system: SN12C renal; details: 10 µM unless noted
[4] = test system: UO-31 renal; details: 10 µM unless noted
[5] = test system: TK-10 renal; details: 10 µM unless noted
[6] = test system: ACHN renal; details: 10 µM unless noted
[7] = test system: CAKI-1 renal; details: 10 µM unless noted
[8] = test system: CCRF-CEM leukemia; details: 10 µM unless noted
[9] = test system: MOLT-4 leukemia; details: 10 µM unless noted
[10] = test system: SR leukemia; details: 10 µM unless noted
[11] = test system: RPMI-8226 leukemia; details: 10 µM
[12] = test system: OVCAR-8 ovarian; details: 10 µM unless noted
[13] = test system: OVCAR-5 ovarian; details: 10 µM unless noted
[14] = test system: IGROV1 ovarian; details: 10 µM unless noted
[15] = test system: OVCAR-3 ovarian; details: 10 µM unless noted
[16] = test system: HS 578T breast; details: 10 µM unless noted
[17] = test system: OVCAR-4 ovarian; details: 10 µM unless noted
[18] = test system: SK-OV-3 ovarian; details: 10 µM
[19] = test system: NCI/ADR-RES ovarian; details: 10 µM unless noted
[20] = test system: A498 renal; details: 10 µM unless noted

Measured: growth

O=c1oc2ccccc2cc1-c1csc(N=Nc2c(O)[nH]c3ccc(Br)cc23)n1
inactive: [1] 107% | [2] 95.8% | [3] 98.7% | [4] 86.3% | [5] 111% | [6] 97.9% | [7] 93.4% | [8] 97.2% | [9] 120% | [10] 114% | [11] 109% | [12] 102% | [13] 97.6% | [14] 99.8% | [15] 108% | [16] 93.3%

COc1cc(-c2nc(Nc3nc4ccccc4[nH]3)nc(N)c2C#N)cc(OC)c1OC
inactive: [1] 59.2% | [2] 74.5% | [3] 92.8% | [4] 69.9% | [5] 80.6% | [6] 61.7% | [7] 56.9% | [8] 70.1% | [11] 69.8% | [12] 79.6% | [13] 101% | [17] 72.8% | [18] 52.6% | [14] 43% | [15] 15.1% | [19] 97.9%

COC(=O)c1c2c(c(C)[n+]([O-])c1C)C(=O)C=C(NCc1ccc(F)c(Cl)c1)C2=O
active: [1] -42.8% | [2] -63.3% | [3] -85.7% | [4] -49.5% | [6] -38.4% | [7] -16.1% | [8] -2.7% | [9] -35.6% | [10] -1.19% | [12] -21.2% | [13] -91.8% | [14] -55.2% | [15] -41.4% | [16] -24.2%
inactive: [5] 21.2%

CN1CCN(CCCn2c3c(sc4ncccc43)c(=O)n3nnc(-c4ccccc4)c23)CC1
inactive: [1] 99.3% | [2] 97.2% | [3] 75.2% | [7] 97.7% | [20] 150% | [11] 72.5% | [13] 119%
active: [4] -90.8% | [5] -73.3% | [8] -20.6% | [9] -35% | [10] -25.2% | [12] -48.2% | [17] -61.4% | [15] -83.1%

COc1cc(/C=N/NC(=O)c2cnn3c2NC(c2ccccc2)C3)ccc1OC1CCCC1 (centres undefined)
inactive: [1] 18.6% | [2] 44.9% | [3] 46.1% | [4] 33.1% | [5] 60.2% | [6] 35.6% | [7] 32.2% | [8] 24.3% | [10] 35.2% | [11] 17.9% | [12] 49.1% | [13] 59.7% | [17] 44.6% | [14] 42.6% | [19] 14%
active: [15] -32.9% | [16] -18%

CN1CCN(c2ccc3nc(-c4ccc5nc(-c6ccc(C(F)(F)F)cc6)[nH]c5c4)[nH]c3c2)CC1
inactive: [1] 103% | [2] 81.6% | [3] 80.3% | [4] 105% | [5] 101% | [6] 55.6% | [7] 43% | [8] 21.2% | [12] 65.5% | [13] 110% | [14] 71.2% | [16] 26.4% | [19] 102%
active: [10] -18.5% | [11] -9.04% | [15] -17.3%

COc1ccc(OC2=CC(=O)c3ccc(C)nc3C2=O)cc1
inactive: [1] 99.5% | [2] 96.5% | [3] 88.3% | [4] 92.3% | [5] 112% | [6] 51.4% | [7] 82.5% | [8] 18.5% | [9] 66.5% | [10] 51.2% | [11] 79.7% | [12] 80.7% | [13] 114% | [14] 87.8% | [15] 72.3% | [16] 83.2% | [19] 87.5%

COc1ccc(-c2c(-c3cc4c(c(OC)c3OC)OCO4)noc2N)cc1
active: [15] -38.1% | [19] 2.53%
inactive: [1] 63% | [2] 40.5% | [3] 44.4% | [4] 57.4% | [5] 66.3% | [7] 37.6% | [20] 35.8% | [8] 11.7% | [9] 36.6% | [10] 10.9% | [11] 17.3% | [12] 32.1% | [17] 55% | [18] 16.2% | [14] 46.3% | [16] 16%

COC(=O)c1c2c(c(C)[n+]([O-])c1C)C(=O)C=C(NCc1cccc(OC)c1)C2=O
active: [1] -64.6% | [2] -68.7% | [3] -93.4% | [4] -62.5% | [5] 4.5% | [6] -81.5% | [7] -32.6% | [8] -17.1% | [9] -45.9% | [10] -8.2% | [11] -35.5% | [12] -23.7% | [13] -90.3% | [14] -64% | [15] -51% | [16] -22.2% | [19] -25.6%

COc1ccc(/C=N\N2CCOCC2)cc1OC1CCCC1
inactive: [1] 106% | [2] 89.4% | [3] 101% | [4] 82% | [5] 101% | [6] 104% | [7] 94.1% | [8] 106% | [9] 122% | [11] 103% | [12] 104% | [13] 103% | [17] 97.6% | [14] 107% | [15] 114% | [16] 90.7% | [19] 106%

CC(=O)OC[C@]1(C)C=C2C(=O)[C@](C)(O)C3(CC3)C(C)=C2[C@H]1OC(C)=O
inactive: [1] 103% | [2] 114% | [3] 83.6% | [4] 41.5% | [5] 99.1% | [6] 51.3% | [7] 84.2% | [8] 95.1% | [9] 109% | [10] 62.8% | [11] 84.1% | [12] 75.9% | [13] 91.3% | [14] 91.1% | [15] 94.9% | [16] 96% | [19] 75%

CCCCCCCCCCCCCCn1c2ccccc2c2c3c(c4c5cc(OC)ccc5oc4c21)C(=O)NC3=O
inactive: [1] 113% | [2] 105% | [3] 101% | [4] 88.5% | [5] 109% | [6] 103% | [7] 93.2% | [8] 103% | [9] 123% | [10] 114% | [11] 112% | [12] 103% | [13] 100% | [14] 106% | [15] 110% | [16] 95.6% | [19] 107%

O=C1CCC(N2Cc3c(C#CCCCNC(=O)c4cc5c(o4)C(=O)c4ccccc4C5=O)cccc3C2=O)C(=O)N1 (centres undefined)
active: [1] -26.6% | [3] -92.2% | [9] 8.52% | [12] 4.59% | [17] -98.5% | [14] -5.62% | [15] -37.3% | [16] -32.8%
inactive: [2] 64.4% | [4] 86.4% | [5] 101% | [6] 71.7% | [7] 78.7% | [8] 12.3% | [13] 20.2% | [19] 89.6%

O=c1oc2ccccc2cc1-c1csc(N/N=C/c2cc3ccccc3nc2Cl)n1
inactive: [1] 106% | [2] 96.1% | [3] 90.6% | [4] 91% | [5] 116% | [6] 101% | [7] 87.5% | [8] 111% | [9] 132% | [10] 129% | [11] 108% | [12] 103% | [13] 98.6% | [14] 93.3% | [15] 108% | [16] 107% | [19] 99.7%

O=c1[nH]c(=S)c2c(n1CCCO)CCC2
inactive: [1] 99.8% | [2] 91.2% | [3] 99.7% | [4] 89.9% | [5] 102% | [6] 103% | [7] 93.2% | [8] 103% | [9] 104% | [11] 101% | [12] 102% | [13] 99.4% | [17] 102% | [14] 103% | [15] 110% | [16] 99.8% | [19] 103%

O=C(N/N=C(\CS(=O)(=O)c1ccccc1)c1cc2ccccc2oc1=O)c1ccccc1
inactive: [1] 115% | [2] 101% | [3] 101% | [4] 94% | [5] 119% | [6] 101% | [7] 96.4% | [8] 106% | [9] 115% | [10] 101% | [11] 112% | [12] 100% | [13] 101% | [14] 109% | [15] 111% | [16] 106% | [19] 107%

COc1ccc(C2=NOC(CC(=O)N(CCO)CCO)C2)cc1OC1CCCC1 (centres undefined)
inactive: [1] 106% | [2] 91.5% | [3] 104% | [4] 88.3% | [5] 98.9% | [6] 104% | [7] 99.5% | [8] 112% | [9] 125% | [10] 106% | [11] 106% | [12] 102% | [13] 98.5% | [14] 106% | [15] 114% | [16] 99.2% | [19] 101%

O=C(N/N=C(\CS(=O)(=O)c1ccccc1)c1cc2cc(Br)ccc2oc1=O)c1ccccc1
inactive: [1] 105% | [2] 94.2% | [3] 96.1% | [4] 94.4% | [5] 108% | [6] 103% | [7] 90.6% | [8] 131% | [9] 140% | [10] 122% | [11] 121% | [12] 101% | [13] 94.1% | [14] 110% | [15] 108% | [16] 99.4% | [19] 105%
